This is a sample that favours compounds with a hit; in the whole collection about 1.5% have one here.
PriA SSB inh: K. pneumoniae PriA-SSBct interaction inhibition; AlphaScreen SSBct-PriA binding, biotinylated peptide; inhibition, % at 33 µM; 430,000 compounds, 0.6% hits; AID 1272365; in the data active = inhibition mostly above about 37%, no sharp cut-off; inactive = mostly below about 20%;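 also: plate controls were negative control peptide for no effect and reference peptide for full effect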
Sa RN4220 lethal: kills Staphylococcus aureus RN4220 | inhibition, % (no concentration beside the values) | S. aureus RN4220 growth, OD600, 16 h | 330,000 compounds, 0.33% hits | AID 1259311; in the data active = inhibition above about 85%;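 also: plate controls were untreated cells for no effect and reference antibiotic for full effect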
Sa ugtP lethal: compounds lethal to S. aureus RN4220 ugtP deletion mutant; OD600 growth, 16 h; AID 1259309; 330,000 compounds, 0.54% hits; growth inhibition, % (concentration not given with the values); in the data active = growth inhibition above about 68%;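 also: plate controls were untreated wells for no effect and antibiotic for full effect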
VHR inh abs: blocks human VHR1 dual specificity phosphatase; P51452; recombinant VHR phosphatase, pNPP absorbance; inhibition, % at 13.3 µM; 290,000 compounds, 0.52% hits; AID 1654; in the data active = inhibition above about 50%
Target sequence (P51452 whole entry, looked up): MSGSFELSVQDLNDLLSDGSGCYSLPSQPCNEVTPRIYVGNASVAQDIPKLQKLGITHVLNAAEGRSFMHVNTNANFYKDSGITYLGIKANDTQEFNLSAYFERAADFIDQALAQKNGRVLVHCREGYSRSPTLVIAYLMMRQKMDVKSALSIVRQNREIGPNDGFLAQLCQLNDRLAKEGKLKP
CCHF vOTU inh-1: blocks the CCHF virus ovarian tumor domain protease; 370,000 compounds, 0.55% hits; AID 651958; CCHFV vOTU protease, Pep-AMC fluorescence; inhibition, % at 11.5 µM; also: 0% = vehicle wells with enzyme and 100% = no enzyme wells
CCHF vOTU inh-2: confirmation of CCHF virus vOTU protease inhibitors; Recombinant CCHFV vOTU, Pep-AMC fluorescence; AID 686976; shares compounds with CCHF vOTU inh-1; 1,900 compounds, 17% hits; inhibition, % at 11.5 µM
Active calls of the source: *; / = not tested or not shown. Rule as the data show it, unless noted: active = inhibition above about 30%; inactive = the rest.

SMILES | PriA SSB inh | Sa RN4220 lethal | Sa ugtP lethal | VHR inh abs | CCHF vOTU inh-1 | CCHF vOTU inh-2
CCOC(=O)C(CNc1ccc(O)cc1)NC(=O)c1ccccc1 (stereo not given) | / | / | / | / | 49* | 0
CC(C)CS(=O)(=O)C1=NN2C(=N)/C(=C\c3ccc(OC(=O)c4ccco4)cc3)C(=O)N=C2S1 | -7 | / | / | 1 | 37* | 5
COc1ccccc1-c1nnc(C2CCN(S(=O)(=O)c3cccnc3)CC2)s1 | -9 | / | / | / | / | /
O=C(NCc1nnc2ccc(-c3cccs3)nn12)[C@@H]1CC=CCC1 | -5 | / | / | / | / | /
Cc1cc(S(=O)(=O)N2CCCCC2)ccc1OCC(=O)N1CCOCC1 | / | -3 | -4 | 21 | -7 | /
CC(C)CCCCCCCCc1cccc(O)c1C(=O)O | / | / | / | / | 43* | 25
COc1ccc(/C=N/NC(=O)c2nn(-c3ccccc3)c(=O)c3c(N)scc23)cc1 | / | / | / | -4 | 50* | 91*
CC1=C(C(=O)N(C)C)CC(CC(=O)NC(c2ccccc2)c2ccccc2)C(=O)N1Cc1ccc(F)cc1 (stereo not given) | / | / | / | / | 34* | -15
CC1=C(C(=O)N(C(C)C)C(C)C)CC(CC(=O)NCc2cccc3ccccc23)C(=O)N1Cc1ccc(C(C)(C)C)cc1 (stereo not given) | / | / | / | / | 33* | 15
CCOc1ccc(N=Nc2c(=O)[nH]n3c(=O)cc(C)[nH]c23)cc1 | -3 | 23 | 14 | 33 | 36* | 10
CC1Cc2ccccc2N1C(=O)COC(=O)c1ccc([N+](=O)[O-])o1 (stereo not given) | 9 | 7 | 8 | / | 39* | 10
COc1ccc(Nc2ncnc3c2oc2ccccc23)cc1 | -6 | / | / | -24 | 33* | -4
CCOC(=O)C(=Cc1ccc(-c2ccsc2C(=O)OC)o1)C(=O)OCC | -12 | -1 | 9 | 45 | -10 | /
CC(C)N1CCC(CNC(=O)c2ccc3c(c2)OCO3)CC1 | -4 | / | / | / | / | /
COc1cc(Nc2ccc(S(=O)(=O)N3CCN(C)CC3)cc2[N+](=O)[O-])cc(OC)c1 | 32 | 1 | 3 | / | 25 | /
CCn1nnnc1SCC(=O)N1N=C(c2cccs2)CC1c1cccs1 (stereo not given) | -10 | 2 | 1 | / | 30* | -14
Cc1ccc(N2C(=O)[C@@H]3[C@H](C2=O)C2c4ccccc4C=CN2[C@@H]3C(=O)c2ccco2)c(C)c1 (stereo not given in full) | 14 | 1 | -4 | 2 | 95* | 53*
Cc1c(Cl)ccc2c(C(N)=O)cc(-c3ccccn3)nc12 | 1 | 0 | 2 | 3 | -1 | /
COC(=O)CCCC1=CC2=C(c3ccccc3)C(=O)C(C)(OC(=O)C3CCCC3)C(=O)C2=CN1CC1CC1 (stereo not given) | 0 | 6 | 4 | 11 | 10 | /
Cc1cc(C)c(C#N)c(N2CCN(C(=O)C3COc4ccccc4O3)CC2)n1 (stereo not given) | 11 | -2 | 4 | / | 48* | -30
COc1cc(CNc2ncnc3c2ncn3[C@H]2CN(Cc3cccc(C(F)(F)F)c3)C[C@@H](CO)O2)cc(OC)c1OC | / | / | / | / | 31* | -9
COC(=O)[C@@]12C[C@@H](CC(=O)NCc3ccc(C)o3)C(=O)N(CCc3ccc(OC)c(OC)c3)C1=CCC(C)(C)C2 | / | / | / | / | 36* | -4
O=C(CCc1csc(NC(=O)c2ccc(F)cc2)n1)NCc1nc(-c2ccccc2)no1 | -8 | / | / | / | / | /
COC(=O)[C@@]12C[C@@H](CC(=O)NCc3ccccc3)C(=O)N(CCc3ccc(OC)c(OC)c3)C1=CCC(C)(C)C2 | / | / | / | / | 20 | /
Cc1ccc(C(C)C)c(OCc2ccc(C(=O)NN=Cc3ccc(C(=O)O)cc3)cc2)c1 | / | 8 | 26 | / | / | /
SMILES | PriA SSB inh | Sa RN4220 lethal | Sa ugtP lethal | VHR inh abs | CCHF vOTU inh-1 | CCHF vOTU inh-2
O=c1c2[nH]c3ccccc3c2ncn1CCCn1ccnc1 | -1 | -2 | -4 | 12 | -1 | /
COc1ccc(CC(=O)NCc2ccsc2)cc1OC | 0 | / | / | / | / | /
CC1(C(=O)NCc2cccc(C(F)(F)F)c2)CCN1Cc1ccc(-c2ccccc2)o1 (stereo not given) | / | / | / | / | 34* | 18
CCCCn1c(NC(=O)c2ccc(Br)o2)c(S(=O)(=O)c2ccccc2)c2nc3ccccc3nc21 | 4 | 16 | 10 | -2 | 60* | -29
Cc1ccc2c(c1)c(=O)c1c3n2CCN(C(=O)CCl)C3CC1 (stereo not given) | 0 | 3 | -1 | 12 | 51* | 19
COc1ccc(NC(=O)C(=O)NCC(c2ccc3c(c2)CCN3C)N(C)C)c(OC)c1 (stereo not given) | 25 | / | / | / | / | /
CCCCCCCCCCCCCCCC[n+]1cccc2ccccc21 | 16 | 99* | 97* | 1 | 44* | 70*
N#Cc1c(NC(=O)c2cccc3ccccc23)sc2c1CCC2 | -12 | / | / | / | / | /
COc1ccc(C(=S)N2CCN(C(=S)c3c[nH]c4ccccc34)CC2)cc1 | 3 | / | / | / | / | /
CN(C)c1ncc(C2=C(Cl)C(=O)C(N3CCCC3)=C(Cl)C2=O)s1 | -3 | 19 | 27 | / | 62* | 49*
O=C1Cc2ccccc2C(=O)N1OCc1ccc(Cl)cc1Cl | -17 | / | / | -17 | 36* | -3
COc1ccc(/C=C2\C(=O)NC(=O)c3ccccc32)cc1OC | 21 | / | / | / | 108* | 103*
CCc1nnsc1C(=O)Nc1c(C(=O)c2ccc(Cl)cc2)oc2ccccc12 | -4 | / | / | / | / | /
CCS(=O)(=O)Nc1ccc(C2=NN(C(=O)c3cccs3)C(c3c(F)cccc3Cl)C2)cc1 (stereo not given) | -10 | / | / | / | / | /
O=C(Cc1csc(SCc2ccc(Br)cc2)n1)Nc1nccs1 | 1 | / | / | / | / | /
Cc1nc2c(OCc3ccc(C(F)(F)F)cc3)cccn2c1N(C)C(=O)CCC1CCCC1 | / | / | / | / | 33* | 4
CC(=O)c1ccc(NC(=O)C2CCN(c3ccc(-c4ccccc4)nn3)CC2)cc1 | -12 | / | / | / | / | /
COc1ccc(-c2oc3c4c(cc(OC)c3c(=O)c2CC=C(C)C)OC(C)(C)C=C4)c(OC)c1 | / | -2 | 7 | / | / | /
O=C1CC(N2CCOCC2)=NN1c1ccc([N+](=O)[O-])cc1 | 5 | 4 | -2 | 9 | 104* | 2
O=C(NN=Cc1ccc2c(c1)OCO2)c1ccc(NS(=O)(=O)c2cccs2)cc1 | -5 | / | / | / | / | /
CCCCCCCCN1C(=O)[C@@H](CC(=O)NCc2ccc(C)o2)C[C@@]2(C(=O)OC)C1=C[C@H](C(C)C)O[C@@H]2C1CC1 | / | / | / | / | 30* | 27
COc1cc(/C=C2\C(=O)N(c3ccc(S(N)(=O)=O)cc3)N=C2C)ccc1OC(=O)c1ccco1 | 24 | 8 | 15 | 34 | 48* | -3
O=S(=O)(c1ccc(NC(=S)NN=Cc2ccc(Oc3ccccc3)cc2)cc1)N1CCOCC1 | -4 | / | / | / | / | /
CCCCOCCCNC(=O)C[C@H]1C[C@@]2(C(=O)OC)C(=C[C@H](C(C)C)O[C@@H]2C2CC2)N(CCC2=CCCCC2)C1=O | / | / | / | / | 39* | 6
CCCCCCCCN1C(=O)[C@H](CC(=O)N2CCCC2)C[C@@]2(C(=O)OCC)CCCC=C12 | / | / | / | / | 34* | 20
CCCCn1c(N)c(N(CC(C)C)C(=O)CSc2nn(-c3ccc(F)cc3)c(=S)s2)c(=O)[nH]c1=O | -2 | 2 | 4 | / | 38* | -29
COc1ccc(OC)c(Nc2nc(CC(=O)NCc3cccs3)cs2)c1 | 11 | / | / | / | / | /
